Source: ChEMBL document CHEMBL3988442, “University of Dundee, Small-Polar-MMV Screening Library” (2021)
For some assays here: Measured potencies and affinities stand elsewhere.

Key:
Set-up in all cases: scale not given: direction of the effect not stated beside the values
[1] = biological target: Protein translocase subunit SecA (Escherichia coli (strain K12)) (UniProt P10408); assay: Assay to Identify E. coli SecA ATPase Inhibitors; format: functional; details: 30 µM
[2] = biological target: T1, Ubiquitin-activating enzyme e1, putative (Leishmania donovani (strain BPK282A1)) (UniProt E9BSI1); assay: Leishmania donovani Ubiquitin Activating Enzyme (LdE1); format: functional; details: 30 µM
T1 sequence (whole entry): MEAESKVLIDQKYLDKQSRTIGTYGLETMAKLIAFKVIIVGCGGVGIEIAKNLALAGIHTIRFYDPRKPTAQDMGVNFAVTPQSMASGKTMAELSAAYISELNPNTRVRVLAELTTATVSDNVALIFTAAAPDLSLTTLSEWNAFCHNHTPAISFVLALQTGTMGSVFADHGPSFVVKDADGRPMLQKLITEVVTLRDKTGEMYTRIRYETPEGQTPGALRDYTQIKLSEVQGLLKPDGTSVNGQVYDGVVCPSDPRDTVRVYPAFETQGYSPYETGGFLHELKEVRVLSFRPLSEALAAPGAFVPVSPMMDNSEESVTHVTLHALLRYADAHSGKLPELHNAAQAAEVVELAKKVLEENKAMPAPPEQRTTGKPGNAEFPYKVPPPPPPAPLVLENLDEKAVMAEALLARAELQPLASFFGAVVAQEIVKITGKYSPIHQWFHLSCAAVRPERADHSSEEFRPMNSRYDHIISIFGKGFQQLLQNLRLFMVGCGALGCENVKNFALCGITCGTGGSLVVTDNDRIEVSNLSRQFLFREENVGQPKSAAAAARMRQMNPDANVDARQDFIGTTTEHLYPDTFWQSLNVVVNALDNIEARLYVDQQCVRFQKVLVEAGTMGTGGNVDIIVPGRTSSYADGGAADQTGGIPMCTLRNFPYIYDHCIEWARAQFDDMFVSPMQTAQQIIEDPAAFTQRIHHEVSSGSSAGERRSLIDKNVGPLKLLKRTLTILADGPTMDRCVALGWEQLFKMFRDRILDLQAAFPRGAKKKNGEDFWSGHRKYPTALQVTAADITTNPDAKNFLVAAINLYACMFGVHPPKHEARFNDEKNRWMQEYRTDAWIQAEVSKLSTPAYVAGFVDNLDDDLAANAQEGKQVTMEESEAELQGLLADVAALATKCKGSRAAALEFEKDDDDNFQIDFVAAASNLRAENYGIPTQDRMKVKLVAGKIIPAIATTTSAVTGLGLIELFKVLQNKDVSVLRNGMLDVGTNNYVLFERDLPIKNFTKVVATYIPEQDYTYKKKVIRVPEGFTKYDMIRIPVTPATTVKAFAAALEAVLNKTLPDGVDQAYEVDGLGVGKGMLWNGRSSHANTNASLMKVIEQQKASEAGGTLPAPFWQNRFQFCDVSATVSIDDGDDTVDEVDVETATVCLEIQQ

[3] = biological target: AMP-activated protein kinase, AMPK (Homo sapiens) (UniProt P54646+O43741+P54619+Q9UGJ0+Q9Y478+Q13131+Q9UGI9); assay: AMP-dependent Kinase enzyme assay. An in vitro enzyme assay that detects ADP turnover that is directly proportional to AMPK activity. This uses naive AMPK that is activated during the assay with MK-8722; format: functional; details: 30 µM
[4] = biological target: Sialic acid-binding Ig-like lectin 9 (Homo sapiens) (UniProt Q9Y336); assay: Hs-Siglec9 ALPHAscreen SOP 20170721; details: 10 µM
Sialic acid-binding Ig-like lectin 9 (Homo sapiens), sequence (Q9Y336 whole entry): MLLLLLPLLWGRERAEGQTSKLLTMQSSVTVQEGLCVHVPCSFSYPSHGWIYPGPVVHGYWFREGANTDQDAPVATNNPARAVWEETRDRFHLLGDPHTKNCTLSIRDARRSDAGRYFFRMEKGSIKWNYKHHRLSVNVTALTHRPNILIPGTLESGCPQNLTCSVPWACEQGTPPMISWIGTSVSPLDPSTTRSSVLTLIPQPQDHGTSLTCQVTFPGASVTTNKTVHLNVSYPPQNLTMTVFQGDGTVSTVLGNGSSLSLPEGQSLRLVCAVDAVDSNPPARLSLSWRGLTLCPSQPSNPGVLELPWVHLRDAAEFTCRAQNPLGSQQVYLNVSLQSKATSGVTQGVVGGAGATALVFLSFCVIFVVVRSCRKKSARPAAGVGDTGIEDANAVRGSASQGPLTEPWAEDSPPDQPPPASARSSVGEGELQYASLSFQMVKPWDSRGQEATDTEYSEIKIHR

Trypanosoma cruzi = assay: Trypanosoma cruzi phosphomannomutase and mannose-1-phosphate guanylyltransferase assay; format: functional; details: 10 µM
[5] = biological target: T2, Arginase-2, mitochondrial (Homo sapiens) (UniProt P78540); assay: in vitro enzyme assay to detect the production of urea directly proportional to the activity of Arginase II; format: functional; details: 33.3 µM; note: in the data most compounds retested in dose-response had high values
T2 sequence (whole entry): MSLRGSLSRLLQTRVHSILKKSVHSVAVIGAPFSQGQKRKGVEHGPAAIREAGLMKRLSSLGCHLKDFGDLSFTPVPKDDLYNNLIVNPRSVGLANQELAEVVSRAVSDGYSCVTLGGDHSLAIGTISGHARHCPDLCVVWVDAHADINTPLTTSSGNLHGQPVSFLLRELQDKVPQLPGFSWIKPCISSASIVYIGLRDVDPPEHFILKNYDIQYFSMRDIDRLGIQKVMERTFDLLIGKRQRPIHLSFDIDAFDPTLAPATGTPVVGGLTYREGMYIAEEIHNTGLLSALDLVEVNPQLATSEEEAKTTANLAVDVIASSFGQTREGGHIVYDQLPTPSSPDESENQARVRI

[6] = biological target: T3, Proteasome subunit beta (Trypanosoma cruzi) (UniProt O96673); assay: Trypanosoma cruzi proteasome chymotrypsin-like activity (TcProtChymo) assay.; note: in the data most compounds retested in dose-response had high values; format: functional; details: 9.37 µM
T3 sequence (whole entry): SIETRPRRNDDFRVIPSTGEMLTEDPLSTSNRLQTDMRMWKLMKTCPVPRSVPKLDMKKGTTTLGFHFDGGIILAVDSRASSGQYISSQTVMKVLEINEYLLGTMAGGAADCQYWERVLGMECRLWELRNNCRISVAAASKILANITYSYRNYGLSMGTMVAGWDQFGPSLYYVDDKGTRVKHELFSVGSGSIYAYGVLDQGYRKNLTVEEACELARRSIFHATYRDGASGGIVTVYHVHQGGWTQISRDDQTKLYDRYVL

Homo sapiens = organism: Homo sapiens; assay: To identify inhibition of the IFN signalling (Jak-Stat) pathway via expression of an eGFP reporter gene under the control of an IFN-stimulated response element (ISRE) containing MxA promoter.; format: functional; details: 30 µM
[7] = biological target: T4, Tyrosyl-tRNA synthetase, putative (Trypanosoma cruzi (strain CL Brener)) (UniProt Q4DSP6); assay: Trypanosoma cruzi tyrosyl tRNA synthetase (TcYRS) _High Tyrosine SOP; format: functional; details: 30 µM; note: in the data most compounds retested in dose-response had high values
T4 sequence (whole entry): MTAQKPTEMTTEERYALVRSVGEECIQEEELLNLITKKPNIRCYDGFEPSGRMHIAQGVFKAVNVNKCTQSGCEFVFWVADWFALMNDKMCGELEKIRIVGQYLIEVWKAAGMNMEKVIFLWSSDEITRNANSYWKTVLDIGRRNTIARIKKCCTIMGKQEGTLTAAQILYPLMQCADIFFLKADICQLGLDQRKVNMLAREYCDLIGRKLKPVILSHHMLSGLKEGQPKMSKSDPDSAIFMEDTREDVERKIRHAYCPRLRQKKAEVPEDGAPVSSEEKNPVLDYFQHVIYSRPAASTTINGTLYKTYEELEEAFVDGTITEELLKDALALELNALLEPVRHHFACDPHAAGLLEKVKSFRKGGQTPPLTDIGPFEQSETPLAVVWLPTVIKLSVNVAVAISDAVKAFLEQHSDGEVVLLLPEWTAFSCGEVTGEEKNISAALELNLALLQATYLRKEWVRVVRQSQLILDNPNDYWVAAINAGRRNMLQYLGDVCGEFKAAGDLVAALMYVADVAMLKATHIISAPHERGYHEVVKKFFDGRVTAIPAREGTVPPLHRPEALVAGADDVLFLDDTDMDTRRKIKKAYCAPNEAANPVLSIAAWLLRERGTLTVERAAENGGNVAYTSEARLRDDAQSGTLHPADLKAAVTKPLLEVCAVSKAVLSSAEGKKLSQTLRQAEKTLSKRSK

[8] = biological target: T4, Tyrosyl-tRNA synthetase, putative (Trypanosoma cruzi (strain CL Brener)); assay: Trypanosoma cruzi tyrosyl tRNA synthetase (TcYRS) SOP; format: functional; details: 30 µM
[9] = biological target: Chromo domain-containing protein 1 (Saccharomyces cerevisiae (strain ATCC 204508 / S288c) (Baker's yeast)) (UniProt P32657); assay: ScCHD-1 Enzyme Inhibition Assay; format: functional; details: 30 µM; note: in the data most compounds retested in dose-response had high values
Chromo domain-containing protein 1 (Saccharomyces cerevisiae (strain ATCC 204508 / S288c) (Baker's yeast)), sequence (P32657 whole entry, the tested form may be a part): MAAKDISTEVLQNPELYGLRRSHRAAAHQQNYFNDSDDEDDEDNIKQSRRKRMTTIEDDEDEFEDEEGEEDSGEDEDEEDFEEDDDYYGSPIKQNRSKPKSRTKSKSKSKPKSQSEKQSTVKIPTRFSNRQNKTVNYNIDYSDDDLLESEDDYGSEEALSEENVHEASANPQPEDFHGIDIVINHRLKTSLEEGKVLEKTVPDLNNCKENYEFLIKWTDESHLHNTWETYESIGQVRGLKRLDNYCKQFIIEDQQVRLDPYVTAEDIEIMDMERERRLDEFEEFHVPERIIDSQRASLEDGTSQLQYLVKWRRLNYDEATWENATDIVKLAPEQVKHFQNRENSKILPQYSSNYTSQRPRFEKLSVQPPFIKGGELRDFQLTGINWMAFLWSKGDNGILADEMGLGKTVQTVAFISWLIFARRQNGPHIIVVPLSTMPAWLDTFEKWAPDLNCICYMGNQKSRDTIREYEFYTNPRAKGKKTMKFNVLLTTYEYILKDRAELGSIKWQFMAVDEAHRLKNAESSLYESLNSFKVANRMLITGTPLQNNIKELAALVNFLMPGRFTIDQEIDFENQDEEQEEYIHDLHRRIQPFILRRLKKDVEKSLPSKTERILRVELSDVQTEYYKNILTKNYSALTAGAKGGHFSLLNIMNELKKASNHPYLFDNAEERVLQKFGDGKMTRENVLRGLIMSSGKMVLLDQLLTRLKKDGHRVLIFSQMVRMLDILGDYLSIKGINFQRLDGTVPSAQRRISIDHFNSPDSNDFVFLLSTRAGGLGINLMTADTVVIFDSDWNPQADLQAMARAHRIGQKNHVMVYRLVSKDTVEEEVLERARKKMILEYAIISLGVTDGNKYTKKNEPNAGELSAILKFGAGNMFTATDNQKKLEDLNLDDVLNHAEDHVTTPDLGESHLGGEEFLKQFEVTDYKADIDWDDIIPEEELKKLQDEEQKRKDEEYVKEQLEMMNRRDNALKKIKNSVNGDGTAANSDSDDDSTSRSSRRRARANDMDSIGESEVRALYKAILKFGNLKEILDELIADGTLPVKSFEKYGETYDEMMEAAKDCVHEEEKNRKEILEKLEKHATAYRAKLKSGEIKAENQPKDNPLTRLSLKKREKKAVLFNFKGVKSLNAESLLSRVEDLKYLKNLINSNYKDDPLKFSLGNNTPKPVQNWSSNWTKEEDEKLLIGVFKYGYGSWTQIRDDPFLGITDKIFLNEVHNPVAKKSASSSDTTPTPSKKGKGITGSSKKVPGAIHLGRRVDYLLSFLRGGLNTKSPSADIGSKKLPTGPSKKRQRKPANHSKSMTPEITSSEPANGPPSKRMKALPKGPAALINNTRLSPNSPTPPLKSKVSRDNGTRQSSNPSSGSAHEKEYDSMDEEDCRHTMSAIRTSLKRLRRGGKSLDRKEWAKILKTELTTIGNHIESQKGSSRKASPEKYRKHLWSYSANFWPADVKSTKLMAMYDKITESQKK

Protein translocase subunit SecA (Escherichia coli (strain K12)), sequence (P10408 whole entry): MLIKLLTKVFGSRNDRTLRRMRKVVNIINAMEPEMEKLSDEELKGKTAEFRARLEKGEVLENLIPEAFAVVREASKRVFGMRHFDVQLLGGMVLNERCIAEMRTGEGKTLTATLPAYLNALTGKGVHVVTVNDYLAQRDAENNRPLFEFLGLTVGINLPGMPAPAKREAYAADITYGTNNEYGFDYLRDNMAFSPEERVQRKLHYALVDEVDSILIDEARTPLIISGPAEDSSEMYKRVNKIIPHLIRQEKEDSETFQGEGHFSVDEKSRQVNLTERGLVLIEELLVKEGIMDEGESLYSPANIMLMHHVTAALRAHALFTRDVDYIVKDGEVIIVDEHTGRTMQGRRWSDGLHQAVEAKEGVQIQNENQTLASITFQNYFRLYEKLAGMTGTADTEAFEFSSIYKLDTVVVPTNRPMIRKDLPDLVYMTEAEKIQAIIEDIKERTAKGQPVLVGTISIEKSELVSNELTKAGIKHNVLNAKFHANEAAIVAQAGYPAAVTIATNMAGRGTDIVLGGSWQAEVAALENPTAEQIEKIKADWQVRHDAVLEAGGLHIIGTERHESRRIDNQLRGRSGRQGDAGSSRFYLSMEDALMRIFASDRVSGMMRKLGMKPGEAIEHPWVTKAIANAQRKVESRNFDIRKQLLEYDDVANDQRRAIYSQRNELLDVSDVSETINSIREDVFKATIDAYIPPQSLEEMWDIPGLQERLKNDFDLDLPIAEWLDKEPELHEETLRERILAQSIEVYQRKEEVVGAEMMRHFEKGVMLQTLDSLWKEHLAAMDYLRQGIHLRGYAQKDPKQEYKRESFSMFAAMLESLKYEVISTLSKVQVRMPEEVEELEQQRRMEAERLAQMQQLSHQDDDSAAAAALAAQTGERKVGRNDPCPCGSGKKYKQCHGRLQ

| SMILES | Percent Effect [1] | Percent Effect [2] | Percent Effect [3] | Percent Effect [4] | Percent Effect (Trypanosoma cruzi) | Percent Effect [5] | Percent Effect [6] | Percent Effect (Homo sapiens) | Percent Effect [7] | Percent Effect [8] | Percent Effect [9] |
| --- | --- | --- | --- | --- | --- | --- | --- | --- | --- | --- | --- |
| COc1ccc(C(O)CNC(=O)Nc2cc(C)nn2C)cc1 (stereo unspecified) | -8.64% | 5.26% | 3.77% | -0.779% | -9.59% | -1.53% | 15.4% | 20.4% | -3.43% | -2.44% | -6.99% |
| CN(C)S(=O)(=O)c1ccc(CN2CCCC2c2ccccc2)o1 (stereo unspecified) | -4.81% | -7.89% | 2.57% | -3.79% | 9.06% | 2.88% | 5.33% | 15.1% | 6.4% | 23.5% | -6.96% |
| Cn1ccnc1CN1CCC2(COCCN(Cc3ccsc3)C2)C1 (stereo unspecified) | -3.36% | 13% | -5.28% | 12.1% | 6% | -11% | 12.2% | -9.92% | 9.68% | 21% | -6.67% |
| Cc1noc(C(C)N2CCN(CCCN3CCCC3=O)CC2)n1 (stereo unspecified) | -1.22% | 21.6% | 32.3% | 1.61% | 1.23% | -8.02% | 19.5% | 9.12% | 7.39% | 23.5% | -15.8% |
| COc1cccc2cc(CNC(C)(C)C(=O)N3CCC(O)CC3)oc12 | -4.3% | 5.06% | -3.21% | -2.38% | 7.08% | -0.76% | -6.14% | -31.3% | 6.4% | 3.8% | -3.05% |
| CCOCCC(=O)N1CCCC(c2ncc[nH]2)C1 (stereo unspecified) | -3.07% | 2.74% | -7.86% | -2.18% | -5.29% | 6.36% | 4.97% | 11.3% | 2.15% | 7.5% | -0.879% |
| Cn1cccc1C(=O)N1CCn2cc(CNC(=O)CC3CC3)nc2C1 | -2.92% | 13.3% | 10.1% | -5.14% | 4.13% | -0.233% | 6.61% | 0.949% | 8.51% | 16.7% | -6.08% |
| CSCCCNC(=O)Nc1cccc(-c2nccn2C)c1 | -3.41% | 6.94% | -0.0628% | 2.76% | -0.0972% | 1.32% | 16.8% | 10.7% | 1.05% | 2.56% | -2.41% |
| CN(C)[C@@H]1CCN(C(=O)c2ccsc2)[C@H]1Cc1cnn(C)c1 | -3.13% | 0% | 12.6% | 1.61% | -3.15% | -1.63% | 12.2% | 4.21% | 3.19% | -1.28% | 2.12% |
| CCn1nc(C)c(CNC(=O)c2cn(CC3CCCO3)nn2)c1C (stereo unspecified) | -6.8% | 0% | -1.16% | 7.76% | 2.24% | 2.08% | 2.27% | 6.98% | 6.01% | 11.1% | -0.117% |
| c1ccc(-n2cc(CN3CCCC(Cn4cncn4)C3)nn2)cc1 (stereo unspecified) | -2.56% | 3.8% | 7.41% | 3.66% | -3.79% | -0.215% | 15.4% | 12.2% | 7.29% | 12.7% | -25.5% |
| CC(C)COC(C)C(=O)NCc1ccc(OC(C)C)nc1 (stereo unspecified) | -1.41% | 15.6% | -0.374% | 1.85% | 2.84% | 1.9% | 11.1% | -12.7% | 8.57% | 25.9% | -24.5% |
| CCS(=O)(=O)CC(=O)NC(c1ccccc1)C1CCCCC1 (stereo unspecified) | -6.35% | 2.63% | 9.57% | -0.679% | 3.41% | -17.8% | 21.6% | -15.8% | 4.25% | 7.79% | -3.43% |
| CN(CC(=O)NCc1ccccn1)CC1CCCN1c1cccnn1 (stereo unspecified) | -1.59% | -5.41% | -4.72% | -0.887% | -2.15% | -3.75% | 27.8% | 3.47% | 8.91% | 1.22% | -0.357% |
| O=C1CCSCC(C(=O)N2CCCC2)N1 (stereo unspecified) | -1.89% | 0% | 2.29% | -5.9% | -3.33% | -1.36% | 3.37% | -3.33% | 1.07% | 5% | -1.55% |
| CNC(=O)[C@H]1CO[C@H]2CCN(Cc3ccc4ccccc4n3)C[C@H]2C1 | -4.79% | 8.11% | 7.95% | -3.25% | -3.62% | 9.87% | 18.8% | -14.1% | 2.16% | 15.4% | 1.01% |
